Screening results deposited in PubChem by National Center for Advancing Translational Sciences (NCATS).
DT40 TDP1 no CPT: qHTS for Inhibitors of human tyrosyl-DNA phosphodiesterase 1 (TDP1): qHTS in cells in absence of CPT. DT40 Tdp1-/- hTDP1 cells, no CPT, ATP luminescence, 48 h. Potency, µM (doses to about 46.2 µM), for inactives: at the top dose activity change, negative = growth inhibition, usual class: inhibitors. hit rate 15% among 420,000. AID 686978, 2013; note: potency is the fitted concentration of half-maximal effect; nearly all actives have a fitted effect of over 55% in size
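Chicken DT40 Tdp1-/- cells complemented with human TDP1, screened without camptothecin (DMSO vehicle only), 400 cells/well. Compounds pin-transferred, cells incubated at 37 °C for at least 48 hr. Growth read as ATP-dependent luminescence (CellTiter-Glo, 30 min at RT).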
ELG1 repair inh: qHTS screen for small molecules that inhibit ELG1-dependent DNA repair in human embryonic kidney (HEK293T) cells expressing luciferase-tagged ELG1; HEK293T ELG1-luciferase reporter, luminescence, 16 h; DNA damage induced by 5-fluorouridine; Potency, µM (titrated, usually from 46.1 µM), for the others: at the top dose activity change, negative = inhibition, usual class: inhibitors; hit rate 2.3% among 330,000; note: potency is the fitted concentration of half-maximal effect; nearly all actives have a fitted effect of over 55% in size
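Step one: seed 2,000 cells per well. Step two: pin-transfer compound or DMSO alongside 5-fluorouridine. Step three: incubate 16 hr, 37 °C, 5% CO2. Step four: add ONE-Glo, wait 30 min, read luminescence.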
RORg inh: qHTS for inhibitors of ROR gamma transcriptional activity | Nuclear receptor ROR-gamma (Mus musculus), P51450 | Drosophila S2 Gal4-RORgamma UAS-luciferase reporter, 20 h | Potency, µM (top dose mostly 53.6 µM), for inactives: top-dose activity change, negative = inhibition, usual class: inhibitors | hit rate 5.4% among 310,000 | AID 2551, 2010; note: potency is the fitted concentration of half-maximal effect; nearly all actives have a fitted effect of over 60% in size
Target sequence (P51450 whole entry, looked up, the tested form may be a part): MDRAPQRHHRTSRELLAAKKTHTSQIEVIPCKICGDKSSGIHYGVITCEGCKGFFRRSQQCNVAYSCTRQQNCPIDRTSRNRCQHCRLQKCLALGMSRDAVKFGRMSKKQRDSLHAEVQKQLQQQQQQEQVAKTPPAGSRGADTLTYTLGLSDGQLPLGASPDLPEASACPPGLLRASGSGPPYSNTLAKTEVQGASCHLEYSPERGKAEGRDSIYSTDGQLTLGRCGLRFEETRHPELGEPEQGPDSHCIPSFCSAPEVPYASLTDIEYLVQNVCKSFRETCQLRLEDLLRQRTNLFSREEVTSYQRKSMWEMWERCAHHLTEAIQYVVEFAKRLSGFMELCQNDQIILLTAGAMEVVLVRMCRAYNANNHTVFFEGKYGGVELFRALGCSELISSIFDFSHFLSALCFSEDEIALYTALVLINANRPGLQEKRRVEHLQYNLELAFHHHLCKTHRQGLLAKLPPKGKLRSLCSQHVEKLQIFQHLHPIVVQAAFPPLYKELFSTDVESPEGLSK
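Luminescence from a UAS-regulated Photinus luciferase reporter in stably transfected Drosophila Schneider cells is measured; decreased signal marks ROR gamma inhibition. Fusion expression is induced by 700 uM copper sulfate for 20 hr.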
Gal4-VP16 FLuc: VP16 counterscreen qHTS for inhibitors of ROR gamma transcriptional activity | Drosophila S2 Gal4-VP16 UAS-luciferase, luminescence, 20 h | Potency, µM (titrated, usually from 53.6 µM), for inactives: at the highest dose activity, negative = inhibition, most hits filed as inhibitors | hit rate 3.5% among 310,000 | AID 2546, 2010;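 note: Gal4-VP16 expression switched on by copper sulfate through the metallothionein promoter; potency is the fitted concentration of half-maximal effect; nearly all actives have a fitted effect of over 50% in size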
IL1B secr inh: qHTS for Inhibitors of Inflammasome Signaling: IL-1-beta AlphaLISA Primary Screen; THP-1 LPS/ATP IL-1B secretion, AlphaLISA, 16 h; hits give low values; activity change, % at 57.5 µM; hit rate 4.7% among 360,000; AID 743279, 2014; in the data active = activity change below about -50%; inconclusive = mostly about -30% to -49%
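Secreted IL-1B measured by AlphaLISA bead assay after 16 h compound exposure of THP-1 cells; compounds (final up to 57.5 uM) added 1 h before LPS (250 ng/mL) and ATP (1.25 mM) stimulation; lower signal means less secretion.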
DT40 TDP1 CPT: qHTS for Inhibitors of human tyrosyl-DNA phosphodiesterase 1 (TDP1): qHTS in cells in presence of CPT. chicken DT40 Tdp1-/-;hTDP1 cells + 20 nM CPT, ATP luminescence, 48 h. Potency, µM (titrated, usually from 46.2 µM), inactives show top-dose activity change, negative = growth inhibition, actives largely listed as inhibitors. hit rate 12% among 420,000. AID 686979, 2013; note: potency is the fitted concentration of half-maximal effect; nearly all actives have a fitted effect of over 55% in size
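Cell growth measured by CellTiter-Glo luminescence after a minimum 48 h, 37 C compound exposure with 20 nM CPT in Tdp1-knockout DT40 cells stably expressing hTDP1, seeded 400/well; qHTS titration format.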
Starred values were filed as active, the others as inactive; ? = inconclusive; . = no result given; [ ] = dose if it differs, or a comment. Only some compounds are listed: those with a hit (about 21% of all), similar ones and a draw of the others. Unless noted, calls come from the whole dose curve; as a rule, active = well fitted curve in the direction sought with a large enough effect; inconclusive = small, poorly fitted or top-dose-only effect, or another doubt; inactive = no such curve, though single readings can be large; an effect the other way counts as inactive or inconclusive. % is set by controls: 0 for no effect and ±100 for the full control effect.

SMILES	DT40 TDP1 no CPT	ELG1 repair inh	RORg inh	Gal4-VP16 FLuc	IL1B secr inh	DT40 TDP1 CPT
Cc1ccc(Cl)cc1NCc1nnc2n1CCCCC2	4%	.	.	.	.	-1%
CCC(C(=O)NCCCc1ccccc1)n1nc(C)c2c(C)n(-c3ccccc3)nc2c1=O (centres undefined)	-28%	?	4%	0%	12	?
COC(=O)c1ccc(NC(=O)COc2ccc([N+](=O)[O-])cc2)cc1	-8%	?	-44%	10µM*	5	0%
Fc1ccc(NC(=S)NCc2ccccc2)cc1	-2%	-5%	8.9µM*	10µM*	-17	-21%
COc1ccc(-n2cc(-c3ccc4c(c3)OCO4)n(CC(=O)Nc3cccc(C)c3)c2=O)cc1	?	.	.	.	.	23µM*
C[C@@H]1CN([C@@H](C)CO)C(=O)CCCn2nncc2CO[C@H]1CN(C)C(=O)NC1CCCCC1	-10%	.	.	.	32	-1%
O=C(C[C@@H]1C[C@H]2c3cc(NC(=O)c4cccnc4)ccc3O[C@H]2[C@H](CO)O1)NCc1ccc(Oc2ccccc2)cc1	5.8µM*	.	.	.	75	13µM*
CCOc1ccc(Oc2c(/C=N/NC(C)=O)c(C)nn2-c2ccccc2)cc1	?	?	74%	8%	-9	-18%
Nc1c(-c2cccs2)cnc2c(-c3ccc(F)cc3)cnn12	?	?	?	-20%	-29	?
O=C(NCCCN1CCOCC1)c1ccc2nc(Cc3cccc(Cl)c3)oc2c1	-22%	7%	4%	-5%	-2	-21%
Cc1ccc(S(=O)(=O)c2nnn3c2nc(N2CCCC2)c2sccc23)cc1	0%	.	.	.	.	-8%
Cc1ccccc1CN1CCN(CC(=O)NCCCN2CCN(c3ccc(F)cc3)CC2)C1=O	13µM*	?	?	?	?	16µM*
CC(=O)Nc1ccc2c(c1)nc(C)n2Cc1ccccc1	1%	-19%	-6%	-2%	-6	10%
Cc1ccc(C2=Nc3ccccc3NC(c3ccncc3)=N2)cc1	13µM*	.	.	.	.	?
COc1ccc(C=C(C(=O)c2ccccc2)c2ccccc2)cc1	?	.	.	.	6	?
O=C(CCC(=O)NCc1ccccc1)NCc1ccccc1	-4%	18%	-3%	9%	23	1%
Cc1ccc(-n2cc(-c3ccccc3)nc2S(=O)(=O)CC(=O)Nc2ccc(F)cc2)cc1	?	.	.	.	.	23µM*
COc1ccc(N2CCN(CCCNC(=O)C3COc4ccccc4C3)CC2)cc1 (centres undefined)	16µM*	.	.	.	.	12µM*
Cc1ccc(-c2cn3nc(N4CCCC(C(=O)Nc5ccc(F)cc5)C4)sc3n2)cc1 (centres undefined)	18µM*	.	.	.	.	16µM*
CCOc1ccc(-n2c(=O)c3c(C)c(C)sc3n(CC(=O)N(CC)Cc3ccccc3)c2=O)cc1	12µM*	.	.	.	.	18µM*
CCNC(=O)C1(C)CCCN(C(=O)c2cc(OC)ccc2Br)C1 (centres undefined)	0%	.	.	.	0	4%
Nc1ccc(Br)c2cccnc12	?	0%	?	-26%	-14	?
CCOc1ccc(N(C)S(=O)(=O)c2ccc(-c3cc(C)no3)s2)cc1	4.1µM*	?	?	-7%	45	3.7µM*
Cc1c(Cl)cccc1NC(=S)N1CCN(Cc2ccc3c(c2)OCO3)CC1	1%	5%	11µM*	14µM*	21	1%
